Source: PubChem
CHX counter: Cycloheximide Counterscreen for Small Molecule Inhibitors of Shiga Toxin; cell reporter, cycloheximide protein synthesis inhibition counterscreen; actives 12% (n = 300,000); max response, %; in the data active means max response mostly above about 13%, no sharp cut-off; inactive means mostly below about 14%; further: read at 38.3 µM for the half of the compounds with a filed dose; 0% is about no effect
NS1 inh: qHTS Assay for Inhibitors of Influenza NS1 Protein Function. Potency, µM (highest dose often 46.1 µM), inactives show at the top dose activity, positive = more growth. AID 2326, 2010. actives 0.4% (n = 270,000); further: potency means the concentration at half of the fitted maximal effect; actives are rising curves; nearly all actives have a fitted effect of over 50% in size
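In this qHTS, NS1 from influenza A is expressed in budding yeast, where it slows growth. Cells are switched from glucose to 2% galactose medium (pH 6.0, -URA), treated with compound, and growth recovery is read at OD600.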
SARS PLP yeast: qHTS of Yeast-based Assay for SARS-CoV PLP | actives 0.19% (n = 330,000) | Potency, µM (doses to about 32.9 µM), for the others: at the top dose activity, positive = growth rescue, actives largely listed as activators | AID 485353, 2010 | S. cerevisiae expressing SARS-CoV PLpro, growth rescue; further: potency means the concentration at half of the fitted maximal effect; 0% is about no effect; nearly all actives have a fitted effect of over 55% in size
Shiga inhibitor: A qHTS for Small Molecule Inhibitors of Shiga Toxin | actives 9.2% (n = 290,000) | Vero cells, Shiga toxin protein synthesis inhibition reporter | inhibition, % at 38.7 µM; in the data active means inhibition mostly above about 28%, no sharp cut-off; inactive means mostly below about 43%; further: 0% is about no effect
An asterisk follows results filed as active; ? = inconclusive; nt = no result given. Most compounds without a hit are left out; they make up all but 12% or so of the library. Unless noted, the call rests on the fitted dose curve.

SMILES	CHX counter	NS1 inh	SARS PLP yeast	Shiga inhibitor
CC(=NCCO)c1c(O)n(C2CCCCC2)c(=O)[nH]c1=O	22.1	-12.8%	2.3%	36.0
COc1ccc(C(=O)N2CCCC(Nc3ccc(F)cc3)C2)cc1F (stereo not drawn)	-1.9	-8.3%	-5.7%	-7.5
COc1cccc(Nc2nc(-c3sc(NC(=O)c4ccccc4)nc3C)cs2)c1	13.3	1.7%	-2.1%	70.9*
Cn1cccc1C(=O)NC(=O)COC(=O)c1ccc(S(C)(=O)=O)cc1	nt	nt	-4.3%	nt
COc1ccc2c(c1)c(C(=O)N/N=C/c1ccc(O)c(O)c1)c(C)n2C	-4.1	9.0%	-1.4%	1.5
C=C1c2ccccc2S(=O)(=O)N(Cc2ccccc2)C1COCc1ccccc1 (stereo not drawn)	0.8	4.7%	-2.5%	4.2
O=C(Nc1ccccc1C(=O)O)c1cc(S(=O)(=O)N2CCCCC2)c(Cl)cc1Cl	12.3	?	0.0%	7.3
Cc1ccccc1NS(=O)(=O)c1cccc(-c2nnc(-c3ccccc3)o2)c1	-1.8	5.8%	-3.1%	-9.1
Cc1ccc(C(=O)CC(Nc2ccc(F)cc2)c2ccccc2)cc1 (stereo not drawn)	0.7	2.3%	3.5%	-0.9
CCOC(=O)C1(CCc2ccccc2)CCN(C(=O)CCn2cncn2)CC1	32.0*	-1.9%	-2.1%	62.5*
COC(=O)C1=C(C)OC(N)=C(C#N)C1c1c(C)nn(-c2ccccc2)c1Cl (stereo not drawn)	-1.3	-3.5%	-0.2%	8.6
C=CCSc1ncc(C(=O)OCC)c(N)n1	40.5*	1.9%	0.3%	51.1*
COc1cccc(N2CCN(C(=O)c3ccc(=O)oc3)CC2C)c1 (stereo not drawn)	-5.9	17.1%	7.2%	9.1
Cc1coc2c1C(=O)C(=O)c1c-2ccc2c(C)cccc12	18.1*	-75.6%	-4.7%	35.4*
CCN=C1NN=C(c2c[nH]c3ccccc23)CS1	32.2*	-2.5%	0.8%	38.4*
CCOc1ccc(C(C)NC(=S)NCc2ccc(F)cc2)cc1 (stereo not drawn)	-3.3	-90.6%	?	13.9
COc1ccc(NC(=O)/C(C#N)=C/c2ccc(OCCN3CCOCC3)c(OC)c2)c(OC)c1	-2.0	15.1%	-4.1%	12.5
Cc1ccc(NC(=O)N2CCC(=O)N2)cc1	36.9*	1.7%	1.7%	76.8*
O=C1CN(C(=O)c2ccccc2)C(c2ccc(F)cc2)c2cc(Br)ccc2N1 (stereo not drawn)	-1.5	-1.1%	-3.1%	-15.0
Cc1cc(Cl)c2oc(C(=O)N3CCN(c4cccc(C)n4)CC3)c(C)c2c1	46.6*	-42.3%	-1.5%	nt
O=[N+]([O-])c1cccc(Oc2cnccn2)c1	-5.1	-7.1%	-1.5%	5.4
O=C(NCCCn1ccnc1)Nc1ccc2c(c1)OCO2	38.7*	0.1%	15.2%	75.8*
CCC(=O)Oc1ccc(C(=O)Nc2ccc([N+](=O)[O-])cc2)cc1	39.7*	3.0%	-1.8%	102.4*
CC(C)c1ccc(NC(=O)NCc2ccc3c(c2)OCO3)cc1	12.3	-0.2%	-7.8%	4.1
Cc1ccc(-n2ncc3c2CC(C)(C)CC3NC(=O)C2CCOCC2)cc1 (stereo not drawn)	-1.6	2.2%	?	-4.3
SMILES	CHX counter	NS1 inh	SARS PLP yeast	Shiga inhibitor
Cc1ccc(/C=N/NC(=O)c2cccs2)cc1[N+](=O)[O-]	39.4*	-41.4%	-3.6%	78.4*
O=C(Nc1cccc(Cl)c1N1CCCCC1)c1ccc2c(c1)OCCO2	-2.8	-78.1%	-2.8%	-13.9
O=C(NCCCn1ccnc1)Nc1cccc(Cl)c1	2.3	1.0%	1.4%	-2.0
O=S(=O)(Nc1ccc(-c2csc(-c3ccccc3)n2)cc1)c1ccc(F)cc1	-1.1	-5.7%	-32.8%	6.4
CCCc1nc2ccccc2c(=O)n1/N=C/c1ccccc1O	47.0*	-53.3%	19.3%	59.0
Cc1ccc(-c2cc(N)n(-c3ccc(C)cc3)n2)cc1	30.9*	23.4%	-2.6%	56.6*
COc1cccc(NC(=S)NC(=O)c2cccnc2)c1	17.9*	-4.0%	1.0%	39.1*
O=C(Nc1cccnc1)OCc1ccccc1	18.6*	-1.2%	-0.8%	35.9
CCCC1CC(C)(c2csc(Nc3ccc(OCC)cc3)n2)OC1=O (stereo not drawn)	19.7*	-2.6%	-75.9%	60.5*
CCc1ccc(NC(=O)N(Cc2ccco2)C(C)c2cccs2)cc1 (stereo not drawn)	21.3*	-90.5%	-17.5%	51.6*
Fc1ccc(-c2nnc(CSc3nnc4ccccn34)o2)cc1	39.6*	1.5%	4.6%	22.3
O=c1[nH]c(O)c(/C=C2\C=Nc3ccccc32)[nH]1	18.1*	5.4%	0.5%	12.9
N=C1S/C(=C\c2ccco2)C(=O)N1c1nccs1	33.6*	nt	-10.3%	59.3*
Cc1cccc(C(=O)Nc2ccc(O)cc2)c1	30.1*	-6.5%	?	37.3
CC(C)CN1CCC(=O)N(CCO)CC1	-1.7	-2.4%	1.0%	-5.0
